The results in this text go back to PubChem BioAssay.

Experiment [1] has as its system XIP peptide (Xip251-270) binding. As to the kind of experiment: small-molecule binders of XIP peptide, primary screen, biochemical, small-molecule microarray, fluorescence 635/667 nm, 0.1 µg/mL protein (AID 1182). The conditions noted are these: fluorescent protein binding, 635 nm, higher = more signal, called active from +8 up or from −8 down.
In a further experiment the test system is XIP peptide (Xip251-270). As to the kind of experiment: small-molecule binders of XIP peptide, primary screen, biochemical, small-molecule microarray, fluorescence 635/667 nm, 0.5 µg/mL protein (AID 1183). The settings on record: small-molecule microarray binding, fluorescence 635 nm; higher = more signal.
Experiment [2] can be described thus: Plasmodium falciparum growth inhibition, primary screen, strain 3D7, DAPI fluorescence, 100 nL (AID 1184).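 Also: parasites grown inside human red blood cells in medium with human serum.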 The conditions noted are these: P. falciparum 3D7 growth, 3 d, higher = more signal.
Experiment [3] has as its target Homeobox protein Hox-A13 (Mus musculus) (UniProt Q62424). Nature of the experiment: inhibitors of HoxA13-DNA binding, primary screen, biochemical, fluorescence polarization, labeled oligonucleotide (AID 1185). The settings on record: 15 min, higher = more signal, called active from +8 up or from −8 down. On the technique in general: Polarisation of emitted light reports the rotation of a fluorescent probe.

Experiment [4] is described as follows: inhibitors of hydroxyurea-induced Chk1 phosphorylation, primary screen, imaging, HeLa, phospho-Chk1 antibody, percent positive cells (AID 1186). The settings on record: hydroxyurea-induced phospho-Chk1 immunofluorescence imaging, higher = more signal.
A short description of experiment [5]: inhibitors of hydroxyurea-induced Chk1 phosphorylation, primary screen, imaging, HeLa, phospho-Chk1 nuclear intensity (AID 1187). The conditions noted are these: hydroxyurea-induced phospho-Chk1 immunofluorescence imaging, higher = more signal.

Molecules are shown by their SMILES. The source made the active and inactive calls. Unless noted, no rule for the calls is given here.

Chain of Homeobox protein Hox-A13 (Mus musculus) (Q62424 whole entry, looked up): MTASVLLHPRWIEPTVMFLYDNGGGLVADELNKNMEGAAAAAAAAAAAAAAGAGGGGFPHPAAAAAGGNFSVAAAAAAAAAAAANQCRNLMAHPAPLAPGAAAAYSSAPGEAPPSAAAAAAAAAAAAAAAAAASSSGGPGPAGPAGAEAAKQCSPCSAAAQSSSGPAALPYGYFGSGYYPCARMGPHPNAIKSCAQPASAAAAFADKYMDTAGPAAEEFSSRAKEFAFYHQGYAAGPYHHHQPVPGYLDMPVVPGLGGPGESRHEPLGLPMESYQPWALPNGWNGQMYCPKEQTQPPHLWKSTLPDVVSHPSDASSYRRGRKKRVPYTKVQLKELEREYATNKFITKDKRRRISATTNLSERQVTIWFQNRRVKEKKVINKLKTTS

Consider `CC=CC(O)C1C=CC2C(=O)NC(=O)C2N1Nc1ccccn1` (stereo not drawn), for which the composite z-score in experiment [1] was 2.39 (inactive); in the experiment on XIP peptide (Xip251-270), 0.684. Further, the z-score in experiment [2] was -0.0521; in experiment [3], -1.1 (inactive); in experiment [4], 0.517 (inactive); in experiment [5] it was 0.359 (inactive).

For `[N-]=[N+]=NCc1ccccc1C[C@]1(C(=O)N2CCOCC2)COC(c2ccc(OCCCO)cc2)=N1`, the composite z-score in experiment [1] was 0.15 (inactive); with XIP peptide (Xip251-270), 0.711. The z-score in experiment [2] is -2.2; in experiment [3] it was -4.87 (inactive); in experiment [4], -0.677 (inactive); in experiment [5], -0.718 (inactive).

With `COc1ccc(C#Cc2ccc3c(c2)[C@]2(C(=O)N3)[C@H](C(=O)Nc3nc4ccccc4s3)[C@H]3C(=O)O[C@H](c4ccccc4)[C@H](c4ccccc4)N3[C@@H]2c2ccccc2OCCO)cc1`, the composite z-score in experiment [1] is 0.416 (inactive); in the experiment with XIP peptide (Xip251-270) it was 0.598. Besides, the z-score is -2.21 in experiment [2], -0.889 (inactive) in experiment [3], -0.347 (inactive) in experiment [4] and -0.392 (inactive) in experiment [5].

Consider `CN1C(=O)C2C=CC(C(O)c3cc(C(F)(F)F)cc(C(F)(F)F)c3)N(NC(=O)OC(C)(C)C)C2C1=O` (stereo not drawn), for which the composite z-score in experiment [1] was 1.07 (inactive); with XIP peptide (Xip251-270) it was 0.623. Further, the z-score in experiment [2] was -1.32; in experiment [3] it was -5.04 (inactive); in experiment [4], 0.0279 (inactive); in experiment [5], 0.275 (inactive).

Turning to `C[C@@H]1ON(c2ccc(I)cc2)[C@H](c2ccc(OC(=O)OC(C)(C)C)cc2)[C@H]1C(=O)N1C(=O)OC[C@H]1Cc1ccccc1`, the values for the composite z-score (in experiment [1]; in the experiment with XIP peptide (Xip251-270)) were 0.589 (inactive) and 0.515, respectively. For the same compound, the z-score in experiment [2] is -2.13; in experiment [3], -0.866 (inactive); in experiment [4], -1.08 (inactive); in experiment [5], -0.859 (inactive).

As to `[N-]=[N+]=Nc1ccccc1C[C@]1(C(=O)O)N=C(c2ccc(OCCCO)cc2)O[C@H]1c1ccccc1`, the composite z-score in experiment [1] was 0.471 (inactive); in the experiment on XIP peptide (Xip251-270), 0.641. Moreover, the z-score in experiment [2] was 0.283; in experiment [3] it was -5.34 (inactive); in experiment [4] it was 0.496 (inactive); in experiment [5], 0.558 (inactive).

As for `CC(=O)N1CC(C(O)C2C=CC3C(=O)NC(=O)C3N2Nc2ccc(Cl)cc2Cl)c2ccccc21` (stereo not drawn), the results for the composite z-score (in experiment [1]; with XIP peptide (Xip251-270)) were 0.111 (inactive) and 0.0205, respectively. In addition, the z-score is -0.252 in experiment [2], -4.92 (inactive) in experiment [3], 0.358 (inactive) in experiment [4] and 0.492 (inactive) in experiment [5].

As for `C=CCNC(=O)[C@@H]1[C@H]2C(=O)O[C@H](c3ccccc3)[C@H](c3ccccc3)N2[C@H](c2ccc(O)cc2)[C@@]12C(=O)N(C(=O)OCCOC)c1ccc(C#CCCO)cc12`, the composite z-score in experiment [1] is 2.07 (inactive); in the experiment with XIP peptide (Xip251-270) it was 0.749. For the same compound, the z-score is 1.05 in experiment [2], -3.19 (inactive) in experiment [3], 0.116 (inactive) in experiment [4] and -0.365 (inactive) in experiment [5].

Turning to `C=CCNC(=O)[C@@H]1[C@H]2C(=O)O[C@H](c3ccccc3)[C@H](c3ccccc3)N2[C@H](c2ccc(O)cc2)[C@@]12C(=O)Nc1ccc(C#CCC(C(=O)OC)C(=O)OC)cc12`, the composite z-score in experiment [1] was 1.03 (inactive); in the experiment with XIP peptide (Xip251-270), 0.729. The z-score is -1.84 in experiment [2], -2.97 (inactive) in experiment [3], -0.267 (inactive) in experiment [4] and -0.625 (inactive) in experiment [5].

With `COc1cc(NN2C(C(O)C3CCCCC3)C=CC3C(=O)N(c4ccccc4)C(=O)C32)cc(OC)c1OC` (stereo not drawn), the composite z-score in experiment [1] is 1.15 (inactive); with XIP peptide (Xip251-270) it was 0.751. Further, the z-score in experiment [2] was -0.495; in experiment [3], -4.43 (inactive); in experiment [4], 0.0699 (inactive); in experiment [5], -0.253 (inactive).

As for `COCCOC(=O)N1C(=O)[C@@]2(c3cc(C#CCC(C(=O)OC)C(=O)OC)ccc31)[C@H](C(=O)NC[C@H](O)c1ccccc1)[C@H]1C(=O)O[C@H](c3ccccc3)[C@H](c3ccccc3)N1[C@@H]2c1ccc(OCCO)cc1`, the composite z-score is 3.06 (inactive) in experiment [1] and 0.64 in the experiment on XIP peptide (Xip251-270). Moreover, the z-score in experiment [2] is -2.28; in experiment [3], -0.301 (inactive); in experiment [4], 0.0558 (inactive); in experiment [5] it was 0.176 (inactive).

Turning to `CC(C)C(=C=CC[C@@H](O)c1cccc(OCCO)c1)C[C@@H](O)COCc1ccccc1`, the composite z-score in experiment [1] was -0.096 (inactive); in the experiment with XIP peptide (Xip251-270), 0.294. The z-score in experiment [2] was -1.18; in experiment [3], -4.48 (inactive); in experiment [4], -1.66 (inactive); in experiment [5], -0.631 (inactive).

As to `CCOC(=O)C1=CCC(c2ccco2)N(S(=O)(=O)c2ccc(C)cc2)C1` (stereo not drawn), the composite z-score in experiment [1] is 0.397 (inactive); in the experiment with XIP peptide (Xip251-270), 0.704. For the same compound, the z-score was -0.0601 in experiment [2], -4.57 (inactive) in experiment [3], -0.641 (inactive) in experiment [4] and -0.942 (inactive) in experiment [5].
